Data on 20 compounds can be found in PubChem BioAssay (NCATS).

In assay [1] the target is Rap guanine nucleotide exchange factor 3 (Homo sapiens) (UniProt O95398). Briefly: Confirmatory qHTS for agonist of cAMP-regulated guanine nucleotide exchange factor 3 (EPAC1) (AID 1645881).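 Further: EPAC1 catalysed release of BODIPY-GDP from Rap1B seen as fluorescence loss; 100% = effect of cAMP agonist control; nearly all actives have a fitted effect of over 75% in size.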
Assay [2] concerns the target Rap guanine nucleotide exchange factor 4 (Homo sapiens) (UniProt Q8WZA2). In words: Confirmatory qHTS for agonist of cAMP-regulated guanine nucleotide exchange factor 4 (EPAC2) (AID 1645884).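 Further: nucleotide exchange releases bodipy-GDP from Rap1 and this lowers its fluorescence; on the % scale 0 is the no-effect control and ±100 the full control effect; nearly all actives have a fitted effect of over 65% in size.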
Assay [3] has the same target. In words: Confirmatory qHTS for antagonist of cAMP-regulated guanine nucleotide exchange factor 4 (EPAC2) (AID 1645885). Further: nearly all actives have a fitted effect of over 25% in size. Further: potency means the concentration at half of the fitted maximal effect. On activity change, negative = inhibition: on the % scale 0 is the no-effect control and ±100 the full control effect.
For assay [4], the target named is Rap guanine nucleotide exchange factor 3 (Homo sapiens) (UniProt O95398). In words: Counterscreen qHTS for antagonist of cAMP-regulated guanine nucleotide exchange factor 3 (EPAC1) (AID 1645888). Further: % of control where 0% means no effect. In a few lines: (§1)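 Measured: fluorescence of BODIPY-GDP bound to Rap1B, which falls as exchange proceeds. Conditions include 50 uM competing GDP, 5 and 30 min reads, and a later cAMP challenge for antagonist detection.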

Assay [5] shares this target. Briefly: Counterscreen qHTS for agonist of cAMP-regulated guanine nucleotide exchange factor 3 (EPAC1) (AID 1645889). Further: % of control where 0% means no effect; nearly all actives have a fitted effect of over 40% in size. Summed up: as §1

The structures appear in SMILES notation. Results filed as inconclusive are left out. A number with no mark means an inactive call. Activity calls are given as the source filed them. The call rests on the fitted dose curve; in most records, active means well fitted curve in the direction sought with a large enough effect; inconclusive means small, poorly fitted or top-dose-only effect, or another doubt; inactive means no such curve, though single readings can be large; an effect the other way counts as inactive or inconclusive.

Chain of Rap guanine nucleotide exchange factor 3 (Homo sapiens) (O95398 whole entry, looked up): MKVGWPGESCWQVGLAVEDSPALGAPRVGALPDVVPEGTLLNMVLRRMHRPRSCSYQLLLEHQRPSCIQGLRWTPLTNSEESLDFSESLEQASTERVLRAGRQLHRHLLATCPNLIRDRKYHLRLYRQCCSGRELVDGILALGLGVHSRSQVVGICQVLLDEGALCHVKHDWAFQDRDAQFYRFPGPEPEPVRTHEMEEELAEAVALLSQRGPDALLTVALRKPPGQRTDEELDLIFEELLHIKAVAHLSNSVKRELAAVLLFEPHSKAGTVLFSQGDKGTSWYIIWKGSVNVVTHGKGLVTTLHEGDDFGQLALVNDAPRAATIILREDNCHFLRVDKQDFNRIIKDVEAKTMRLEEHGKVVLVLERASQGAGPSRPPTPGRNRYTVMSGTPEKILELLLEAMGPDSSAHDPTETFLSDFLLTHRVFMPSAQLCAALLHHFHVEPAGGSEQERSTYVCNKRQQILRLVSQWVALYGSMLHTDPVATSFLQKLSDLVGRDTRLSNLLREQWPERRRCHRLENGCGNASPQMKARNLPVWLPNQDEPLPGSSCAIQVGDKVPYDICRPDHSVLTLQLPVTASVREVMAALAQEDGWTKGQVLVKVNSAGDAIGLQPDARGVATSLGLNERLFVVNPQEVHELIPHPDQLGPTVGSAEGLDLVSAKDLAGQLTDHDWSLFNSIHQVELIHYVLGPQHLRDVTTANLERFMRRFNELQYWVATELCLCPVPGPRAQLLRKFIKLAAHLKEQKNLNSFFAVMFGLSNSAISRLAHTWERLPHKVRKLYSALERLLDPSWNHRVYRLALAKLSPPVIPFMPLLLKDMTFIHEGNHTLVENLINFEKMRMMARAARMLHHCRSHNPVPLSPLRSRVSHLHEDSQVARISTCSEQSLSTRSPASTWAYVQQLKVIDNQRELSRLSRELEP
Chain of Rap guanine nucleotide exchange factor 4 (Homo sapiens) (Q8WZA2 whole entry, looked up): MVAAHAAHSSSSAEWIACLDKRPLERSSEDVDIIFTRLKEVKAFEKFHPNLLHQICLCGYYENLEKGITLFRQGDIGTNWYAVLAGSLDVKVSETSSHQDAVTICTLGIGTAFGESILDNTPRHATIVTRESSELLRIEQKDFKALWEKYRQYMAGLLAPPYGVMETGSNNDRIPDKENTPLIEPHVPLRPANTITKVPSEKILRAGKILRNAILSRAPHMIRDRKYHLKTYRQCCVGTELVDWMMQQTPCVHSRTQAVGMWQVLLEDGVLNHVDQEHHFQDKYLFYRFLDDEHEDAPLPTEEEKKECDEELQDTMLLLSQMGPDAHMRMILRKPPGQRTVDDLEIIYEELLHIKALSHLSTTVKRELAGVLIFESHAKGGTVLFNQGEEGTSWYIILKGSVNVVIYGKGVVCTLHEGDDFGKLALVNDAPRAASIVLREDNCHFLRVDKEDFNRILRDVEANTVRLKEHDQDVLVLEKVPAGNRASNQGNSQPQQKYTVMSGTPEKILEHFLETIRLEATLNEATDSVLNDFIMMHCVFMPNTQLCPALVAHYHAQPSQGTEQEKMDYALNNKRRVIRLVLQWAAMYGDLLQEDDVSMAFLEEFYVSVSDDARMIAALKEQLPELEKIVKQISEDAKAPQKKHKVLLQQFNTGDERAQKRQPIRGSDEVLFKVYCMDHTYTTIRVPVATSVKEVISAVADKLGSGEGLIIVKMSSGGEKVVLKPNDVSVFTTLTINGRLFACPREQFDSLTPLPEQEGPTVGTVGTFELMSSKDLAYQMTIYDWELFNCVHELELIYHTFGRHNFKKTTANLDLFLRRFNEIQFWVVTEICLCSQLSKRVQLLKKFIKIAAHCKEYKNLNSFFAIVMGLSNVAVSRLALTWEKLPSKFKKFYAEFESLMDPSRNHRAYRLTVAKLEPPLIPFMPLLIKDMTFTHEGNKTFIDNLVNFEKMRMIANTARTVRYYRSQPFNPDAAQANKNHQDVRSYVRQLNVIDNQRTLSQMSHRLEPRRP

Take `COC1=C(Nc2ccc(O)cc2)C(=O)c2ccccc2C1=O`: the Potency entry in assay [1] and in assay [3] was “inactive” each time. For the same compound, the activation in assay [2] is 5% [at 17.1 µM, percent relative to cAMP agonist control]; in assay [5] it was 25.2% [at 30.8 µM]. In addition, the activity change, negative = inhibition in assay [4] was 4.79% [at 30.8 µM].

Take `Cc1cc2nc(-c3ccc(SCc4ccccn4)nc3)[nH]c2cc1C`: the Potency result in assay [1] and in assay [3] was “inactive” throughout. Besides, the activation in assay [2] was 4.1% [at 17.1 µM, percent relative to cAMP agonist control]; in assay [5] it was 19.2% [at 30.8 µM]. In assay [4], the activity change, negative = inhibition was 1.95% [at 30.8 µM].

Turning to `COc1ccc(-c2cnnc(N/N=C/c3ccc(O)c(O)c3)n2)cc1`, the Potency result in assay [1], in assay [2], in assay [3], in assay [4] and in assay [5] was “inactive” each time.

Regarding `CN(c1ccccc1)c1ccc(/C=C(\CCC(=O)O)c2nc3ccccc3s2)cc1[N+](=O)[O-]`, the Potency entry in assay [1], in assay [2], in assay [3], in assay [4] and in assay [5] was “inactive” throughout.

In the case of `Cc1ccc(C(=O)Cc2ccccc2)c(O)c1`, the Potency entry in assay [1] and in assay [3] was “inactive” in each case. The activation in assay [2] was 0.272% [at 17.1 µM, percent relative to cAMP agonist control]; in assay [5] it was 23.4% [at 30.8 µM]. Also, the activity change, negative = inhibition in assay [4] is -3.71% [at 30.8 µM].

As to `O=[N+]([O-])CC(c1ccccc1)c1c[nH]c2ccccc12` (stereo not given), the Potency entry in assay [1], in assay [2], in assay [4] and in assay [5] was “inactive” each time. Besides, the Potency in assay [3] was 21.3 µM (active).

`Cn1c(N)c(C(=O)CSc2nnc(-c3c[nH]c4ccccc34)n2C2CC2)c(=O)[nH]c1=O`: the Potency result in assay [1] and in assay [3] was “inactive” throughout. In addition, the activation in assay [2] is 1.91% [at 17.1 µM, percent relative to cAMP agonist control]; in assay [5], 17.7% [at 30.8 µM]. Also, the activity change, negative = inhibition in assay [4] is 2.97% [at 30.8 µM].

Turning to `O=C(CSc1nc2ccsc2c(=O)n1NC(=O)c1ccccc1)Nc1nccs1`, the Potency entry in assay [1], in assay [2], in assay [3], in assay [4] and in assay [5] was “inactive” each time.

For the compound `CCc1nnc(NS(=O)(=O)c2ccc(NCc3cc(Cl)cc(Cl)c3O)cc2)s1`, the Potency entry in assay [1], in assay [2], in assay [4] and in assay [5] was “inactive” in each case. Moreover, the Potency in assay [3] is 5.36 µM (active).

Take `CCc1cccc(NC(=O)COC(=O)/C=C/c2cccs2)c1`: the Potency result in assay [1], in assay [2], in assay [3], in assay [4] and in assay [5] was “inactive” each time.

Turning to `CCCCN1C(=O)C(NC(=O)c2ccc(C(C)(C)C)cc2)(C(F)(F)F)C(C(=O)OC)=C1C` (stereo not given), the Potency result in assay [1], in assay [2], in assay [3], in assay [4] and in assay [5] was “inactive” each time.

With `COc1ccc(N=C2SC(C(=O)Nc3ccc(C(=O)O)cc3)CC(=O)N2Cc2cccs2)cc1` (stereo not given), the Potency entry in assay [1] and in assay [3] was “inactive” in each case. Besides, the activation in assay [2] is -0.227% [at 17.1 µM, percent relative to cAMP agonist control]; in assay [5], 7.24% [at 30.8 µM]. For the same compound, the activity change, negative = inhibition in assay [4] is -2.18% [at 30.8 µM].

With `COc1ccc(OCC(=O)OCCNC(=O)c2cccnc2)cc1`, the Potency result in assay [1] and in assay [3] was “inactive” throughout. Moreover, the activation in assay [2] is -1.04% [at 17.1 µM, percent relative to cAMP agonist control]; in assay [5] it was 0.499% [at 30.8 µM]. For the same compound, the activity change, negative = inhibition in assay [4] was -8.99% [at 30.8 µM].

Turning to `Cc1nn(CCc2nn[nH]n2)c2nc(-c3ccc(Br)cc3)cc(C(F)(F)F)c12`, the Potency result in assay [1], in assay [2], in assay [3], in assay [4] and in assay [5] was “inactive” each time.

In the case of `CCN(CC)c1ccc(/C=C2/C(=O)c3ccc(C(=O)O)cc3C2=O)cc1`, the Potency entry in assay [1] and in assay [3] was “inactive” throughout. In addition, the activation in assay [2] was 4.11% [at 17.1 µM, percent relative to cAMP agonist control]; in assay [5], 9.24% [at 30.8 µM]. Also, the activity change, negative = inhibition in assay [4] was 8.07% [at 30.8 µM].

As for `CC(=O)/C(=N/Nc1ccccc1)Sc1nnc(CCc2ccccc2)n1-c1ccccc1`, the Potency result in assay [1], in assay [2], in assay [3], in assay [4] and in assay [5] was “inactive” throughout.

Take `O=C(O)CN1C(=O)/C(=C\c2cc([N+](=O)[O-])ccc2OCc2ccccc2Cl)SC1=S`: the Potency result in assay [1] and in assay [3] was “inactive” each time. Further, the activation in assay [2] is 2.47% [at 17.1 µM, percent relative to cAMP agonist control]; in assay [5], 29.5% [at 30.8 µM]. The activity change, negative = inhibition in assay [4] is -20.4% [at 30.8 µM].

Consider `O=C(NCc1ccco1)c1c2c(nc3ccccc13)CCC2`, for which the Potency entry in assay [1] and in assay [3] was “inactive” each time. Besides, the activation in assay [2] was 6.94% [at 17.1 µM, percent relative to cAMP agonist control]; in assay [5], 26.4% [at 30.8 µM]. Moreover, the activity change, negative = inhibition in assay [4] was -4.49% [at 30.8 µM].

In the case of `Cc1nnc(-c2ccco2)c2cn(-c3cccc(Br)c3)nc12`, the Potency entry in assay [1], in assay [2], in assay [3], in assay [4] and in assay [5] was “inactive” in each case.

For the compound `CCOC(=O)C1Nc2ccc(C(F)(F)F)cc2C2C=CCC12` (stereo not given), the Potency entry in assay [1] and in assay [3] was “inactive” throughout. In addition, the activation in assay [2] was 1.4% [at 17.1 µM, percent relative to cAMP agonist control]; in assay [5], 11.6% [at 30.8 µM]. Also, in assay [4], the activity change, negative = inhibition was -11.7% [at 30.8 µM].
